Here are results for 39 compounds from the antibiotic and cytotoxicity screens of Wong et al. (2023).

Screen size: about 39,000 compounds; about 1,500 (3.8%) were called active. The sample as a whole holds a higher share of actives than the screen did.

For this assay, the system named is HSkMC (human skeletal muscle cells). Kind of assay: cytotoxicity call (relative viability < 0.9). The conditions noted are these: 10 µM.
In the case of `Cc1cc(C(=O)O)cc(S(N)(=O)=O)c1`, the cytotoxicity call is “inactive”.

Regarding `COc1ccc(CNC(=O)C[C@@H]2C[C@@H]3c4cc(NS(=O)(=O)c5ccc(F)cc5)ccc4O[C@@H]3[C@H](CO)O2)cc1`, the cytotoxicity call was “inactive”.

For the compound `C[C@@H]1CN([C@@H](C)CO)C(=O)c2cc(NS(=O)(=O)c3ccc(Cl)cc3)ccc2O[C@@H]1CN(C)Cc1ccc(C(F)(F)F)cc1`, the cytotoxicity call is “active”.

Take `COC1=C(OC)C(=O)C(CCCCCCCCCCO)=C(C)C1=O`: the cytotoxicity call is “active”.

As for `C[C@@H]1CN([C@@H](C)CO)C(=O)Cc2cc(NC(=O)Cc3cn(C)c4ccccc34)ccc2O[C@@H]1CN(C)Cc1ccc(-c2ccccc2)cc1`, the cytotoxicity call was “inactive”.

On to `C[C@H]1CN([C@@H](C)CO)C(=O)c2cccc(NC(=O)C3CCCCC3)c2O[C@H]1CN(C)Cc1ccc(Oc2ccccc2)cc1`, for which the cytotoxicity call is “inactive”.

In the case of `C[C@H]1CN([C@@H](C)CO)C(=O)c2cccc(NC(=O)c3ccc(-c4nccs4)cc3)c2O[C@H]1CN(C)Cc1ccc(Cl)c(Cl)c1`, the cytotoxicity call was “inactive”.

For the compound `C[C@@H]1CCCCO[C@@H](CN(C)Cc2ccncc2)[C@H](C)CN([C@H](C)CO)C(=O)c2cc(NC(=O)Nc3ccc(C(F)(F)F)cc3)ccc2O1`, the cytotoxicity call is “inactive”.

Take `C[C@@H]1CCCCO[C@H](CN(C)S(=O)(=O)c2cn(C)cn2)[C@H](C)CN([C@@H](C)CO)C(=O)c2cc(NC(=O)Nc3ccc(C(F)(F)F)cc3)ccc2O1`: the cytotoxicity call is “inactive”.

Take `COc1ccc([C@@H]2CC(=O)c3c(O)cc(O[C@@H]4O[C@H](CO[C@@H]5O[C@@H](C)[C@H](O)[C@@H](O)[C@H]5O)[C@@H](O)[C@H](O)[C@H]4O)cc3O2)cc1O`: the cytotoxicity call was “inactive”.

In the case of `CCCCCCc1nc(-c2ccc(-c3ccc(Cl)c(Cl)c3)o2)cc2c1[Si](C(C)C)(C(C)C)OC2`, the cytotoxicity call is “active”.

With `Cc1ccc(S(=O)(=O)Nc2ccc3c(c2)C(=O)N([C@@H](C)CO)C[C@H](C)[C@@H](CN(C)C(=O)Nc2ccc(F)cc2)OCCCC[C@H](C)O3)cc1`, the cytotoxicity call is “inactive”.

Turning to `C[C@@H]1CN([C@@H](C)CO)C(=O)Cc2cc(NC(=O)Nc3ccc(F)cc3)ccc2O[C@H]1CN(C)Cc1ccc(Cl)c(Cl)c1`, the cytotoxicity call is “active”.

For `C[C@@H]1CCCCO[C@H](CN(C)C(=O)Nc2ccc(C(F)(F)F)cc2)[C@@H](C)CN([C@@H](C)CO)C(=O)c2cc(NC(=O)Nc3ccc(C(F)(F)F)cc3)ccc2O1`, the cytotoxicity call was “inactive”.

As for `C[C@H]1CN([C@@H](C)CO)C(=O)Cc2cc(NC(=O)Nc3cccc4ccccc34)ccc2O[C@H]1CN(C)C(=O)Nc1cccc2ccccc12`, the cytotoxicity call is “inactive”.

On to `O=C(C[C@H]1CC[C@@H]2[C@H](COC[C@H](O)CN2C(=O)c2ccncc2)O1)NC1CCC1`, for which the cytotoxicity call is “inactive”.

For the compound `C[C@@H]1CN([C@@H](C)CO)C(=O)c2c(c3ccccc3n2C)-c2ccccc2CO[C@H]1CN(C)S(=O)(=O)c1cn(C)cn1`, the cytotoxicity call was “inactive”.

For `COc1ccccc1C#Cc1ccc2c(c1)O[C@@H](CN(C)Cc1ccncc1)[C@@H](C)CN([C@H](C)CO)S2(=O)=O`, the cytotoxicity call is “inactive”.

Regarding `COc1ccc(CN(C)C[C@H]2Oc3ccc(NC(=O)Nc4ccc(C(F)(F)F)cc4)cc3CC(=O)N([C@@H](C)CO)C[C@@H]2C)cc1`, the cytotoxicity call is “inactive”.

Regarding `Nc1ccccc1C(=O)C[C@H](N)C(=O)O`, the cytotoxicity call was “inactive”.

Take `C[C@H](CO)N1C[C@H](C)[C@@H](CN(C)Cc2ccc(C(=O)O)cc2)Oc2ccc(NC(=O)Nc3ccc(C(F)(F)F)cc3)cc2CC1=O`: the cytotoxicity call was “inactive”.

With `CCS(=O)(=O)Nc1ccc2c(c1)C(=O)N(C)[C@@H]1CC[C@H](CC(=O)NCCCN3CCOCC3)O[C@H]1CO2`, the cytotoxicity call is “inactive”.

Turning to `C[C@@H]1CCCCO[C@@H](CN(C)Cc2ccc(C(F)(F)F)cc2)[C@@H](C)CN([C@@H](C)CO)C(=O)c2cc(NC(=O)NC3CCCCC3)ccc2O1`, the cytotoxicity call was “active”.

As for `COc1ccc(NC(=O)N(C)C[C@H]2OCCCC[C@@H](C)Oc3ccc(NC(=O)C4CCCCC4)cc3C(=O)N([C@@H](C)CO)C[C@H]2C)cc1`, the cytotoxicity call is “inactive”.

For `C[C@@H]1CN([C@H](C)CO)C(=O)c2cc(NS(C)(=O)=O)ccc2O[C@@H]1CN(C)C(=O)NC1CCCCC1`, the cytotoxicity call is “inactive”.

As to `Cc1ccc(S(=O)(=O)Nc2ccc3c(c2)C(=O)N([C@H](C)CO)C[C@H](C)[C@H](CN(C)Cc2ccc(Cl)c(Cl)c2)OCCCC[C@H](C)O3)cc1`, the cytotoxicity call is “inactive”.

Take `C[C@@H]1CN([C@@H](C)CO)C(=O)Cc2cc(NC(=O)C3CCCCC3)ccc2O[C@@H]1CN(C)Cc1ccc(Cl)c(Cl)c1`: the cytotoxicity call is “active”.

For the compound `C[C@H](CO)N1C[C@H](C)[C@H](CN(C)C(=O)Nc2ccc(C(F)(F)F)cc2)OCCCC[C@H](C)Oc2ccc(NC(=O)c3ccccc3)cc2C1=O`, the cytotoxicity call was “inactive”.

Consider `C[C@@H]1CCCCO[C@H](CN(C)C(=O)Nc2ccc3c(c2)OCO3)[C@@H](C)CN([C@@H](C)CO)C(=O)c2cc(NC(=O)CCC(F)(F)F)ccc2O1`, for which the cytotoxicity call was “inactive”.

Consider `Cc1cccc2c3c(ccc12)C1=C(C(=O)C3=O)C(C)CO1` (configuration not stated), for which the cytotoxicity call was “inactive”.

Consider `CN[C@H]1CC[C@@H](c2ccc(Cl)c(Cl)c2)c2ccccc21`, for which the cytotoxicity call was “inactive”.

For the compound `Cc1ccc(S(=O)(=O)Nc2ccc3c(c2)C(=O)N([C@@H](C)CO)C[C@H](C)[C@H](CN(C)Cc2ccccc2)OCCCC[C@@H](C)O3)cc1`, the cytotoxicity call is “inactive”.

Turning to `Cc1noc(C)c1NC(=O)Nc1ccc2c(c1)C(=O)N([C@H](C)CO)C[C@H](C)[C@H](CN(C)Cc1ccncc1)OCCCC[C@H](C)O2`, the cytotoxicity call is “inactive”.

As to `O=C(OC[C@H]1O[C@@H](OC(=O)c2cc(O)c(O)c(O)c2)[C@H](O)[C@@H](OC(=O)c2cc(O)c(O)c(O)c2)[C@@H]1O)c1cc(O)c(O)c(O)c1`, the cytotoxicity call is “inactive”.

For `C[C@H]1CN([C@@H](C)CO)C(=O)Cc2cc(NS(=O)(=O)c3cccs3)ccc2O[C@H]1CN(C)S(=O)(=O)c1cccs1`, the cytotoxicity call is “inactive”.

Take `CCCNC(=O)Nc1ccc2c(c1)C(=O)N(C)C[C@@H](OC)[C@H](C)CN(Cc1ccc(-c3ccccn3)cc1)[C@H](C)CO2`: the cytotoxicity call was “inactive”.

Regarding `C[C@@H]1CN([C@H](C)CO)C(=O)c2c(c3ccccc3n2C)-c2ccccc2CO[C@@H]1CN(C)Cc1ccccc1C(F)(F)F`, the cytotoxicity call is “active”.

Take `C[C@@H]1CN([C@@H](C)CO)C(=O)Cc2cc(NS(=O)(=O)c3cn(C)cn3)ccc2O[C@H]1CN(C)S(=O)(=O)c1ccc(F)cc1`: the cytotoxicity call was “inactive”.

In the case of `C[C@@H]1CCCCO[C@@H](CN(C)Cc2ccc(Cl)c(Cl)c2)[C@@H](C)CN([C@@H](C)CO)C(=O)c2cc(NC(=O)c3ccccc3)ccc2O1`, the cytotoxicity call was “inactive”.
